Screen size: about 5,500 compounds; about 2,000 (36%) were called active. Not shown: some 18% with an inconclusive outcome. Cut-off read from the data, not from the text of the source: active = normalized growth mostly below about 0.91 (no sharp cut-off); inconclusive = no clear call, values can overlap the other calls; inactive = mostly above about 0.92. The list shows a part of the results.
Assay: chemical genetic growth profiling, strain panel (AID 1159580);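 note: tested at 20 µM; growth read once vehicle control cultures reached saturation at 30 °C; 1 = growth at the plate median or of vehicle wells; lower values mean less growth of the strain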
Conditions: growth OD

Measured: normalized growth

CCCCCC(O)C1C(=O)OC(C)C(O)/C=C/C=C/C=C/C=C/C=C(\C)C(O)CC(O)CC(O)CC(O)CC(O)CC(O)CC1O (configuration not stated)
inactive: S. cerevisiae deletion strains, locus YJR075W, strain HOC1, active compounds read low 0.994 | S. cerevisiae deletion strains, locus YKL009W, strain mrt4, active compounds read low 0.999 | S. cerevisiae deletion strains, locus YKL068W, active compounds read low 1.03 | S. cerevisiae deletion strains, locus YKL085W, strain MDH1 (second series), active compounds read low 0.975 | S. cerevisiae deletion strains, locus YKL085W, strain MDH1, active compounds read low 0.975 | S. cerevisiae deletion strains, locus YKL160W, strain elf1, active compounds read low 1.01 | S. cerevisiae deletion strains, locus YKL190W, strain CNB1, active compounds read low 1.01 | S. cerevisiae deletion strains, locus YKR001C, strain vps1, active compounds read low 1.03 | S. cerevisiae deletion strains, locus YKR026C, strain gcn3, active compounds read low 0.966 | S. cerevisiae deletion strains, locus YKR091W, strain srl3, active compounds read low 0.995 | S. cerevisiae deletion strains, locus YLL001W, strain dnm1, active compounds read low 1.01 | S. cerevisiae deletion strains, locus YLL026W, active compounds read low 0.982 | S. cerevisiae deletion strains, locus YLL041C, strain sdh2, active compounds read low 0.994 | S. cerevisiae deletion strains, locus YLR027C, strain aat2, active compounds read low 0.983 | S. cerevisiae deletion strains, locus YLR039C, strain RIC1, active compounds read low 1.08 | S. cerevisiae deletion strains, locus YLR058C, strain SHM2, active compounds read low 1.01 | S. cerevisiae deletion strains, locus YLR102C, strain apc9, active compounds read low 1.02 | S. cerevisiae deletion strains, locus YLR113W, strain HOG1, active compounds read low 0.951 | S. cerevisiae deletion strains, locus YLR221C, strain rsa3, active compounds read low 1 | S. cerevisiae deletion strains, locus YLR258W, strain gsy2, active compounds read low 0.991 | S. cerevisiae deletion strains, locus YLR262C, strain YPT6 (second series), active compounds read low 0.997 | S. cerevisiae deletion strains, locus YLR262C, strain YPT6, active compounds read low 1.09 | S. cerevisiae deletion strains, locus YLR268W, strain sec22, active compounds read low 1.02 | S. cerevisiae deletion strains, locus YLR320W, strain mms22, active compounds read low 0.992 | S. cerevisiae deletion strains, locus YLR330W, strain CHS5, active compounds read low 1.01 | S. cerevisiae deletion strains, locus YLR342W, strain FKS1 (second series), active compounds read low 1.06 | S. cerevisiae deletion strains, locus YLR342W, strain FKS1, active compounds read low 0.983 | S. cerevisiae deletion strains, locus YLR357W, strain rsc2, active compounds read low 0.972 | S. cerevisiae deletion strains, locus YLR370C, strain arc18, active compounds read low 0.982 | S. cerevisiae deletion strains, locus YLR371W, strain rom2, active compounds read low 1.02 | S. cerevisiae deletion strains, locus YLR384C, strain iki3, active compounds read low 0.985 | S. cerevisiae deletion strains, locus YLR418C, strain cdc73, active compounds read low 1.02 | S. cerevisiae deletion strains, locus YML016C, strain PPZ1, active compounds read low 1.01 | S. cerevisiae deletion strains, locus YML032C, strain rad52, active compounds read low 1.04 | S. cerevisiae deletion strains, locus YML120C, strain ndi1, active compounds read low 1 | S. cerevisiae deletion strains, locus YML124C, strain tub3, active compounds read low 1.02 | S. cerevisiae deletion strains, locus YMR058W, strain fet3, active compounds read low 0.997 | S. cerevisiae deletion strains, locus YMR078C, strain ctf18, active compounds read low 1.03 | S. cerevisiae deletion strains, locus YMR125W, strain sto1, active compounds read low 0.959 | S. cerevisiae deletion strains, locus YMR129W, active compounds read low 0.977 | S. cerevisiae deletion strains, locus YMR205C, strain PFK2, active compounds read low 0.955 | S. cerevisiae deletion strains, locus YMR223W, strain ubp8, active compounds read low 1.03 | S. cerevisiae deletion strains, locus YMR231W, strain pep5, active compounds read low 1 | S. cerevisiae deletion strains, locus YMR263W, strain SAP30, active compounds read low 1.01 | S. cerevisiae deletion strains, locus YMR307W, strain GAS1, active compounds read low 1.12 | S. cerevisiae deletion strains, locus YNL067W, strain RPL9B, active compounds read low 1.01 | S. cerevisiae deletion strains, locus YNL071W, strain lat1, active compounds read low 0.996 | S. cerevisiae deletion strains, locus YNL128W, strain TEP1, active compounds read low 0.998 | S. cerevisiae deletion strains, locus YNL153C, strain GIM3, active compounds read low 0.994 | S. cerevisiae deletion strains, locus YNL183C, strain NPR1, active compounds read low 0.928 | S. cerevisiae deletion strains, locus YNL209W, strain ssb2, active compounds read low 0.997 | S. cerevisiae deletion strains, locus YNL233W, strain BNI4, active compounds read low 1 | S. cerevisiae deletion strains, locus YNL248C, strain rpa49, active compounds read low 1.01 | S. cerevisiae deletion strains, locus YNL250W, strain rad50, active compounds read low 1 | S. cerevisiae deletion strains, locus YNL271C, strain bni1, active compounds read low 1.02 | S. cerevisiae deletion strains, locus YNL298W, strain CLA4, active compounds read low 1.02 | S. cerevisiae deletion strains, locus YNL307C, strain MCK1, active compounds read low 1.06 | S. cerevisiae deletion strains, locus YNL322C, strain KRE1 (second series), active compounds read low 0.989 | S. cerevisiae deletion strains, locus YNL322C, strain KRE1, active compounds read low 1.01 | S. cerevisiae deletion strains, locus YNR049C, strain mso1, active compounds read low 0.984 | S. cerevisiae deletion strains, locus YNR052C, strain pop2, active compounds read low 1.02 | S. cerevisiae deletion strains, locus YOL006C, strain TOP1, active compounds read low 1.01 | S. cerevisiae deletion strains, locus YOL012C, strain htz1 1.12 | S. cerevisiae deletion strains, locus YOL147C, strain pex11, active compounds read low 1.02 | S. cerevisiae deletion strains, locus YOR001W, strain rrp6, active compounds read low 1 | S. cerevisiae deletion strains, locus YOR061W, strain CKA2, active compounds read low 1.01 | S. cerevisiae deletion strains, locus YOR069W, strain VPS5, active compounds read low 0.999 | S. cerevisiae deletion strains, locus YOR070C, strain gyp1, active compounds read low 0.989 | S. cerevisiae deletion strains, locus YOR080W, strain dia2, active compounds read low 0.976 | S. cerevisiae deletion strains, locus YOR083W, strain WHI5, active compounds read low 1.01 | S. cerevisiae deletion strains, locus YOR106W, strain vam3, active compounds read low 1.01 | S. cerevisiae deletion strains, locus YOR136W, strain idh2, active compounds read low 1.03 | S. cerevisiae deletion strains, locus YOR144C, strain elg1, active compounds read low 1.03 | S. cerevisiae deletion strains, locus YOR184W, strain ser1, active compounds read low 1.06 | S. cerevisiae deletion strains, locus YOR231W, strain MKK1, active compounds read low 0.954 | S. cerevisiae deletion strains, locus YOR265W, strain rbl2, active compounds read low 0.995 | S. cerevisiae deletion strains, locus YOR270C, strain vph1, active compounds read low 1.01 | S. cerevisiae deletion strains, locus YOR290C, strain snf2, active compounds read low 0.995 | S. cerevisiae deletion strains, locus YOR316C, strain cot1, active compounds read low 1.02 | S. cerevisiae deletion strains, locus YPL051W, strain arl3, active compounds read low 0.996 | S. cerevisiae deletion strains, locus YPL055C, strain LGE1, active compounds read low 1.01 | S. cerevisiae deletion strains, locus YPL078C, strain atp4, active compounds read low 1.01 | S. cerevisiae deletion strains, locus YPL106C, strain sse1, active compounds read low 0.987 | S. cerevisiae deletion strains, locus YPL240C, strain hsp82, active compounds read low 1.02 | S. cerevisiae deletion strains, locus YPL241C, strain CIN2, active compounds read low 1.01 | S. cerevisiae deletion strains, locus YPL256C, strain CLN2, active compounds read low 0.975 | S. cerevisiae deletion strains, locus YPR119W, strain clb2, active compounds read low 1.02 | S. cerevisiae deletion strains, locus YPR141C, strain kar3, active compounds read low 1.03 | S. cerevisiae deletion strains, locus YPR163C, strain tif3, active compounds read low 1.02 | S. cerevisiae deletion strains, locus YPR167C, strain met16, active compounds read low 1.02 | S. cerevisiae deletion strains, strain wtn01, active compounds read low 1.01 | S. cerevisiae strains, strain wild type, active compounds read low 1.01

— PubChem BioAssay AID1159580 (chemical genetic matrix, 2015)
